Data from PubChem BioAssay (NCI).
“And” between values parts separate entries of the source, which are not always exact repeats. Equal entries are not always repeated. This is part of a sample that, as a whole, favours compounds with a hit. Of some 79,000 tested, about 15% had one in any assay. A number with no mark means an inactive call. The source made the active and inactive calls. Cut-off read from the data, not from the text of the source: active = growth inhibition above about 70%; inactive = the rest.

How the values were obtained:
[1] = NCI Yeast Anticancer Drug Screen. Data for the rad50 strain (AID 155);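 note: 0% = growth of vehicle-only cultures of the same strain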; settings: S. cerevisiae rad50 strain growth inhibition, active compounds read high
Procedure, shortened: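 Yeast carrying a defined DNA repair defect were exposed to test compounds, and growth was compared with vehicle-treated controls to give percent inhibition.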

[2] = NCI Yeast Anticancer Drug Screen. Data for the sgs1 mgt1 strain (AID 161);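 note: 0% = growth of cultures given vehicle only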; settings: S. cerevisiae sgs1 mgt1 strain, active compounds read high
Procedure, shortened: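 Percent growth inhibition was derived by comparing compound-exposed mutant yeast with vehicle-exposed cultures. The strain carries alterations in DNA damage repair.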

[3] = NCI Yeast Anticancer Drug Screen. Data for the cln2 rad14 strain (AID 165);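 note: 0% = growth equal to vehicle treated cultures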; settings: S. cerevisiae cln2 rad14 strain, active compounds read high
Procedure, shortened: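 Yeast carrying cln2 and rad14 alterations (cell cycle control and DNA damage repair) were exposed to compounds. Growth inhibition was measured against vehicle-treated controls.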

[4] = NCI Yeast Anticancer Drug Screen. Data for the bub3 strain (AID 167); settings: S. cerevisiae bub3 mutant strain, active compounds read high
Procedure, shortened: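 Compounds were applied to a genetically altered yeast strain carrying a cell-cycle control defect. Growth inhibition was scored against vehicle-treated controls.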

[5] = NCI Yeast Anticancer Drug Screen. Data for the mlh1 rad18 strain (AID 175); settings: S. cerevisiae mlh1 rad18 strain growth inhibition, active compounds read high
Procedure, shortened: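 Growth inhibition of the yeast strain was measured after compound exposure and expressed relative to vehicle-treated controls. The strain carries defined defects in DNA damage repair.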

[6] = NCI Yeast Anticancer Drug Screen. Data for the mec2-1 strain (AID 157); settings: S. cerevisiae mec2-1 strain, active compounds read high
Procedure, shortened: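 mec2-1 yeast strain, carrying an alteration in DNA damage repair or cell cycle control, was exposed to compounds; growth inhibition was measured relative to vehicle-treated controls.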

[7] = at 5.0 µM (retest, dose inferred, filed as 0.5)
[8] = at 50.0 µM (retest, dose inferred, filed as 5.0)

Structure (SMILES) | growth inhibition [1, 7] [%] | growth inhibition [1, 8] | growth inhibition ([1]; at 50.0 µM) | growth inhibition [2, 7] | growth inhibition [2, 8] | growth inhibition ([2]; at 50.0 µM) | growth inhibition [3, 7] | growth inhibition [3, 8] | growth inhibition ([3]; at 50.0 µM) | growth inhibition [4, 7] | growth inhibition [4, 8] | growth inhibition ([4]; at 50.0 µM) | growth inhibition [5, 7] | growth inhibition [5, 8] | growth inhibition ([5]; at 50.0 µM) | growth inhibition [6, 7] | growth inhibition [6, 8] | growth inhibition ([6]; at 50.0 µM)
CC(=O)C1=C(C)O/C(=C/c2ccc(Cl)cc2)C1=O | 27 | 94% (active) | 49.5% | 34% | 99% (active) | 85.7% (active) | 34% | 90% (active) | 79% (active) | 31% | 99% (active) | 83.2% (active) | 34% | 98% (active) | 91.8% (active) |  |  | 
CCOc1ccc(N=Nc2c(C)nn(C(=S)SC)c2OCC)cc1 |  |  |  | 4% | 74% (active) | 99.2% (active) | -13% | 27% | 99.5% (active) | -17% | 72% (active) | 99.3% (active) | -24% | 73% (active) | 99.5% (active) | -7% | 61% | 99.7% (active)
CCN(CC)c1ccc2nc3ccc(N(CC)CC)cc3[n+](-c3ccccc3)c2c1 |  |  |  | 92% (active) | 99% (active) | 98.7% (active) | 79% (active) | 98% (active) | 97.5% (active) | 98% (active) | 98% (active) | 98.7% (active) | 99% (active) | 99% (active) | 98.7% (active) | 100% (active) | 99% (active) | 93.7% (active)
CCOC(=O)CCC(N)C(=O)OCC (stereo unspecified) |  |  | 20.8% and 1.45% and -26.1% |  |  | 8.4% and -2% and -19.9% |  |  | 5.9% and -29.1% and -40.6% |  |  | 1.45% and 7.05% and -8.7% |  |  | 10.9% and 23.9% and -16.1% |  |  | -4.05% and -5.05% and -0.15%
O=C1/C(=C/c2ccc([N+](=O)[O-])cc2)Sc2scc(-c3cccc([N+](=O)[O-])c3)[n+]21 |  |  |  | 96% (active) | 99% (active) | 90.6% (active) | 53% | 98% (active) | 90.6% (active) | 99% (active) | 99% (active) | 87% (active) | 51% | 99% (active) | 91.1% (active) | 69% | 98% (active) | 89.5% (active)
CNC(=S)N/N=C(\C=N\NC(=S)NC)c1ccccc1 | 7 | 32% | 74.7% (active) | 3% | 37% | 82.4% (active) | 9% | 30% | 37.8% | -1% | 25% | 59.5% | 0% | 44% | 66.8% |  |  | 
CC(=O)NC1=C(Nc2ccc(-c3ccc(NC4=C(NC(C)=O)C(=O)c5ccccc5C4=O)cc3)cc2)C(=O)c2ccccc2C1=O |  |  |  | 100% (active) | 99% (active) | 99.5% (active) | 99% (active) | 98% (active) | 99.1% (active) | 99% (active) | 99% (active) | 98.7% (active) | 99% (active) | 99% (active) | 99.3% (active) | 100% (active) | 99% (active) | 99.5% (active)
C1=C(C2=C[P+](c3ccccc3)(c3ccccc3)C=C(c3ccccc3)O2)OC(c2ccccc2)=C[P+]1(c1ccccc1)c1ccccc1 | 7 | 15% | -10.1% |  |  |  | 5% | 2% | 71% (active) | 11% | 66% | 6.8% | 9% | 6% | 18.3% | 4% | 8% | -7.05%
CCc1ccc(/C(C)=N/NC(N)=S)cc1 | -4 | 89% (active) | 53.6% | 3% | 91% (active) | 42.8% | -18% | 74% (active) | 54.8% | -9% | 92% (active) | 34.8% | -2% | 93% (active) | 74.5% (active) |  |  | 
